Assay outcomes from PubChem BioAssay.
In the library only some 15% were active in any assay of this set; here they are far more common.
TDP1 cell noCPT – qHTS for Inhibitors of human tyrosyl-DNA phosphodiesterase 1 (TDP1): qHTS in cells in absence of CPT; DT40 Tdp1-/- hTDP1 cells, no CPT, ATP luminescence, 48 h; Potency, µM (series often up to 46.2 µM), most hits filed as inhibitors; hit rate 15% among 420,000; note: nearly all actives have a fitted effect of over 55% in size
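Readout: luminescence from CellTiter-Glo after 30 min in the dark at RT. Cells: DT40 Tdp1-/- with stable hTDP1, 400/well. Exposure: compounds alone, ≥48 hr, 37 °C.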
VP16 counter – VP16 counterscreen qHTS for inhibitors of ROR gamma transcriptional activity; Potency, µM (top dose mostly 53.6 µM), hits mostly inhibitors; AID 2546, 2010; Drosophila S2 Gal4-VP16 UAS-luciferase, luminescence, 20 h; hit rate 3.5% among 310,000;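 note: Gal4-VP16 expression switched on by copper sulfate through the metallothionein promoter; nearly all actives have a fitted effect of over 50% in size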
RORgamma inh – qHTS for inhibitors of ROR gamma transcriptional activity; Nuclear receptor ROR-gamma (Mus musculus), P51450; Drosophila S2 Gal4-RORgamma UAS-luciferase reporter, 20 h; Potency, µM (top dose mostly 53.6 µM), usual class: inhibitors; hit rate 5.4% among 310,000; note: nearly all actives have a fitted effect of over 60% in size
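Using a luciferase readout, inhibitors were identified by reduced reporter activity in Drosophila cells coexpressing a copper-inducible Gal4–ROR gamma fusion and UAS-driven Photinus luciferase, incubated 20 hr after 700 uM copper sulfate.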
ALOX12 inh – Primary qHTS assay for inhibitors of human arachidonate 12S-lipoxygenase (ALOX12): Round 2; Polyunsaturated fatty acid lipoxygenase ALOX12 (Homo sapiens), P18054; purified 12hLO, xylenol orange hydroperoxide absorbance; Potency, µM (doses to about 108 µM), actives largely listed as inhibitors; hit rate 1.1% among 580,000
Target sequence (P18054 whole entry, looked up): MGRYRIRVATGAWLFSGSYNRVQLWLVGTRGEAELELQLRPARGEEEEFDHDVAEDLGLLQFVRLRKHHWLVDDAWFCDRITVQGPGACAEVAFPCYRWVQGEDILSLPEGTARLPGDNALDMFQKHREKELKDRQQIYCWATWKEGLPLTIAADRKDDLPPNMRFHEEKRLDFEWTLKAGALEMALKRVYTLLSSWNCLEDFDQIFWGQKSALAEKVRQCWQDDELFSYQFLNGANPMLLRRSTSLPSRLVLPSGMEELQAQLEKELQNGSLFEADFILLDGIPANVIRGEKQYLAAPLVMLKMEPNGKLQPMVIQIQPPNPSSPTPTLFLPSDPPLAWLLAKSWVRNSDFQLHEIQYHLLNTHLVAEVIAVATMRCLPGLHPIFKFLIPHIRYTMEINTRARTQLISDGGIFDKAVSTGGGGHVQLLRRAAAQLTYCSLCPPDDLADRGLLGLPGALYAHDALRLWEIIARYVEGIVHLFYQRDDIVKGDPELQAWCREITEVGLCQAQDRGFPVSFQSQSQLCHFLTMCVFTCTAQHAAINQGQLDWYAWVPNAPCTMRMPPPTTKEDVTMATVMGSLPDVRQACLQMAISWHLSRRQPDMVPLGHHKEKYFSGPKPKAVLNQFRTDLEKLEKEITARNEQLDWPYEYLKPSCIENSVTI
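Purified human 12hLO at 150 nM in 25 mM Hepes, 0.01% Triton X-100, pH 7.0, preincubated 15 min at room temperature with compound. Reaction started with 40 uM arachidonic acid, 30 min at room temperature. Hydroperoxide measured by Fe-xylenol orange, 573/405 nm absorbance ratio.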
DT40 TDP1 CPT – qHTS for Inhibitors of human tyrosyl-DNA phosphodiesterase 1 (TDP1): qHTS in cells in presence of CPT. chicken DT40 Tdp1-/-;hTDP1 cells + 20 nM CPT, ATP luminescence, 48 h. hit rate 12% among 420,000. Potency, µM (series often up to 46.2 µM), usual class: inhibitors; note: nearly all actives have a fitted effect of over 55% in size
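Chicken DT40 Tdp1-/- cells complemented with human TDP1, 400 cells/well, exposed to compounds plus 20 nM camptothecin for at least 48 h at 37 C; viability read as ATP content by CellTiter-Glo luminescence.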
ELG1 DNA repair – qHTS screen for small molecules that inhibit ELG1-dependent DNA repair in human embryonic kidney (HEK293T) cells expressing luciferase-tagged ELG1; HEK293T ELG1-luciferase reporter, luminescence, 16 h; DNA damage induced by 5-fluorouridine; Potency, µM (doses to about 46.1 µM), actives largely listed as inhibitors; hit rate 2.3% among 330,000; note: nearly all actives have a fitted effect of over 55% in size
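Step one: seed 2,000 cells per well. Step two: pin-transfer compound or DMSO alongside 5-fluorouridine. Step three: incubate 16 hr, 37 °C, 5% CO2. Step four: add ONE-Glo, wait 30 min, read luminescence.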
Hits are given with their value; . = inactive; ? = inconclusive; / = no result shown; ! = not active in a repeat; [ ] = remark or other dose. Calls come from the whole dose curve; as a rule, active = well fitted curve in the direction sought with a large enough effect; inconclusive = small, poorly fitted or top-dose-only effect, or another doubt; inactive = no such curve, though single readings can be large; an effect the other way counts as inactive or inconclusive.

SMILES	TDP1 cell noCPT	VP16 counter	RORgamma inh	ALOX12 inh	DT40 TDP1 CPT	ELG1 DNA repair
Clc1cc(CNCCc2cccs2)cc2c1OCCCO2	/	/	/	.	/	/
CCOc1ccccc1-n1nnnc1SCc1nc2ccccc2[nH]1	/	/	/	.	/	/
C=CCSc1n[nH]c2nc3c(c(=O)n12)C1(CCCC1)Cc1ccccc1-3	.	11µM	5.6µM	.	.	.
O=C1CS(=O)(=O)C2(C(=O)N(Cc3ccccc3)c3ccccc32)N1c1ccc(F)c(Cl)c1 (configuration not stated)	?	/	/	.	.	/
CCOC(=O)Cc1csc(NC(=O)COc2ccc(N(C)S(=O)(=O)c3cccs3)cc2)n1	29µM	.	.	.	?	18µM
c1ccc2[nH]c(-c3nn4c(C5CCCCC5)nnc4s3)cc2c1	/	/	/	.	/	/
Cn1c(=O)n(C)c2cc(N3CCCCC3)c(NC(=O)c3ccc(Cl)cc3)cc21	.	/	/	.	.	/
O=C(CCN1C(=O)/C(=C/c2ccccc2Cl)SC1=S)NC1C=CS(=O)(=O)C1 (configuration not stated)	23µM	.	?	.	18µM	.
Clc1ccc(CNc2ccccc2NCc2ccc(Cl)nc2)cn1	?	.	.	.	16µM	?
O=S(=O)(Nc1cccc(-c2cn3ccccc3n2)c1)c1ccc(-c2ccccc2)cc1	/	/	/	.	/	/
CCN(CC)C(=O)CN1CCN(c2nc(-c3ccccn3)nc3scc(-c4ccccc4)c23)CC1	/	/	/	.	/	/
CCc1cccc(C)c1NC(=S)N(CCN(C)C)Cc1cccs1	?	.[10 µM]	11µM	.	?	.
C=CCc1cc(/C=C/c2nc(O)c([N+](=O)[O-])c(=O)[nH]2)cc(OC)c1O	.	.	.	39.8µM	.	.
Cc1c2cnn(CC(=O)N3CCN(c4ccccc4)CC3)c(=O)c2c(C)n1Cc1ccc(F)cc1	13µM	/	/	.	20.6µM	/
Cc1nc(CN(C)C(=O)c2cc(Cn3c(C)nc4ccccc43)on2)cs1	/	/	/	.	/	/
O=C(CCCSc1nc2ccccc2[nH]1)NC1CCCCC1	29.1µM	.[10 µM]	.	.	?	.
Cc1c(CCC(=O)NCCCN2CCOCC2)c(=O)oc2c(C)c(O)ccc12	/	/	/	.	/	/
CC(=O)c1csc(NC(=O)Cn2ccc(=O)n(C)c2=O)n1	/	/	/	.	/	/
CC(C)C(NC(=O)COc1cc(Cl)ccc1Cl)c1nc2ccccc2[nH]1 (configuration not stated)	/	/	/	.	/	/
COc1ccc(/C=C(/NC(=O)c2ccco2)C(N)=O)cc1	/	/	/	.	/	/
NC(=O)c1ccsc1NC(=O)CSc1n[nH]c(N)n1	.	/	/	.	.	?
Cc1ccc(SC(C)C(=O)Nc2ccc(F)cc2F)cc1 (configuration not stated)	/	/	/	.	/	/
Cc1ccc(C)c2[nH]c(=O)c(CN(CCN3CCCC3)C(=O)Nc3ccc(F)cc3)cc12	14.6µM	.	.	.	?	?
CN(C)C(=O)c1ccc2oc(CN3CCN(C(=O)Nc4cccc(Cl)c4)CC3)nc2c1	/	/	/	.	/	/
Cc1ccc(F)cc1C(=O)N1CCCC(c2cc(C(=O)NCc3ccc(F)cc3)no2)C1 (configuration not stated)	14.6µM	/	/	.	?	/
SMILES	TDP1 cell noCPT	VP16 counter	RORgamma inh	ALOX12 inh	DT40 TDP1 CPT	ELG1 DNA repair
Brc1ccc(CSc2nccn2-c2ccccc2)cc1	?	.	14µM	.	.	.
COc1ccc(NC(=O)CSc2nc3cc(C)[nH]c3c(=O)n2C)cc1Cl	/	/	/	.	/	/
CCOc1cc(OCC)cc(C(=O)Nc2ccc(Br)c(C)n2)c1	/	/	/	.	/	/
Cc1ccc(C2=NC3(CCN(C(=O)c4ccn[nH]4)CC3)ON2)cc1	/	/	/	.	/	/
CCc1nc2c(NC(=O)Nc3cccc(C(=O)OC)c3)cccn2n1	/	/	/	70.8µM	/	/
O=C(CSCc1ccccc1)NNC(=S)Nc1cccc(Cl)c1Cl	?	?	6.3µM	.	?	.
O=C(c1ccccc1)c1ccc(CN2C(=O)c3ccccc3C2=O)o1	.	.	.	.	.	.
O=C(Nc1cccnc1)c1cccc(NC(=O)c2ccco2)c1	?	.	.	.	.	.
Cc1ccc(N2C(=O)c3ccccc3C2C(=O)c2cc(C)ccc2O)cc1 (configuration not stated)	?	.	.	?	?	?
CC(C)c1ccc(/C=N/NC(=O)CCc2ccccc2)cc1	/	/	/	.	/	/
Cc1ccnc(NC(=O)c2cc([N+](=O)[O-])cc([N+](=O)[O-])c2)c1	.	.	.	?	.	.
O=C1c2ccccc2C(=O)N1CCN1CCOCC1	.	.	.	.	.	.
N#Cc1ccc(CSc2nnc(-c3cccs3)n2-c2ccccc2)cc1	.	.	.	.	.	20.6µM
Cc1ccsc1/C=C/C1=Cc2c(sc(NC(=O)CSc3n[nH]c(N)n3)c2C#N)C(C)(C)C1	15µM	.	.	?	23µM	?
Cc1ccccc1-c1noc(CSc2nc3ccccc3[nH]2)n1	6.5µM	/	/	.	18µM	/
O=C(N/N=C/c1c[nH]c2ccc(Br)cc12)c1ccccn1	?	.	.	.	.	.
CCCCS(=O)(=O)c1nc(-c2ccc(Br)cc2)cc(-c2ccccc2)c1C#N	2.6µM	/	/	.	3.7µM	/
COc1ccc(C2c3ccc(O)cc3Oc3ncn4nc(-c5ccco5)nc4c32)cc1OC (configuration not stated)	?	.	.	.	16.4µM	.
CSc1cccc(NC(=O)Cn2c(Nc3cc(C)cc(C)c3)nc(C)cc2=O)c1	/	/	/	.	/	/
O=C(Nc1cccc2[nH]ccc12)C(=O)NC1CCCC1	/	/	/	.	/	/
COc1cccc(NC(=O)CCC(=O)Nc2ccc3nc(N4CCOCC4)cc(C)c3c2)c1	15µM	.	.	?	?	.
S=c1[nH]nc(-c2ccccn2)n1/N=C/c1c(Cl)cccc1Cl	.	.	?	.	.	.
